# A number with no mark means an inactive call. Inconclusive results are not listed. A call without a number means that no potency is given here. Activity calls are given as the source filed them. Unless noted, the call rests on the fitted dose curve.
# How the values were obtained:
# [1] = Nuclear factor erythroid 2-related factor 2/antioxidant responsive element (Nrf2/ARE) small molecule agonists: qHTS cell viability counter screen in human keratinocytes (AID 1919968; active means well fitted curve in the direction sought with a large enough effect in the repeat runs; an effect the other way counts as inactive or inconclusive; further: nearly all actives have a fitted effect of over 55% in size)
# In short: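 CellTiter-Fluor fluorescence, read 1 h after reagent, gave viability in the same wells as the ARE-luciferase assay. KeratinoSens cells (1,500/well) had 23 h compound exposure at 37 C/5% CO2 following 5 h plating.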
# [2] = Nuclear factor erythroid 2-related factor 2/antioxidant responsive element (Nrf2/ARE) small molecule agonists: luciferase reporter gene qHTS assay in human keratinocytes (AID 1919969); further: nearly all actives have a fitted effect of over 35% in size; further: potency means the concentration at half of the fitted maximal effect
# [3] = target: Gonadotropin-releasing hormone receptor (Homo sapiens) (UniProt P30968); test: Human gonadotropin-releasing hormone receptor (GnRHR) small molecule agonists, calcium flux assay in GnRHR-HEK293 cells (AID 1920063); further: nearly all actives have a fitted effect of over 35% in size
# In short: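 Agonist mode: compounds at 15 concentrations, in triplicate, went onto calcium dye-loaded GnRHR-HEK293 cells. Intracellular calcium was then followed as 480/540 nm fluorescence at 1 s intervals over 3 min.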
# [4] = target: KiSS-1 receptor (Homo sapiens) (UniProt Q969F8); test: Human kisspeptin (KISS1R) small molecule agonists, calcium flux assay in KISS1R-HEK293 cells (AID 1920064; active means well fitted curve in the direction sought with a large enough effect in the repeat runs; an effect the other way counts as inactive or inconclusive)
# In short: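 Agonist mode: intracellular calcium rise tracked at 1 s intervals over 3 min (480/540 nm) immediately after compound addition to dye-loaded KISS1R-HEK293 stable cells. Each compound tested at 15 concentrations in triplicate.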
# [5] = G protein-coupled receptor (GPCR) small molecule agonists, calcium flux assay: HEK293 wild type cell line counter screen (AID 1920065)
# In short: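 Calcium flux counter screen: compound added in agonist mode at 15 concentrations in triplicate to dye-loaded parental HEK293 cells. Fluorescence (480/540) read kinetically for 3 min; ATP served as positive control.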
# [6] = p53 small molecule agonists, cell-based qHTS assay with human liver microsomes (AID 1963577)
# In short: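 Fluorescence of the beta-lactamase reporter in p53RE-bla cells, detected with LiveBLAzer substrate (2 h, room temperature, dark), served as the read-out after 16 h compound exposure at 37 C with human liver microsomes and NADPH, each 0.5 mg/mL final.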
# [7] = p53 small molecule agonists, cell-based qHTS assay with rat liver microsomes (AID 1963578)
# In short: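 Cells carrying a p53 response element–beta-lactamase reporter were plated and rested 5 h, then dosed with compound in DMSO plus rat liver microsomes and NADPH, each at 0.5 mg/mL final. After 16 h at 37 C, LiveBLAzer substrate was added for 2 h.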
# [8] = p53 small molecule agonists, cell-based qHTS assay with human liver microsomes: qHTS cell viability counter screen (AID 1963579); further: nearly all actives have a fitted effect of over 45% in size
# In short: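 Cytotoxicity counter screen: p53RE-bla, 4,000 cells/well; 5 h settle, 37 C/5% CO2; cpd + HLM 0.5 mg/mL + NADPH 0.5 mg/mL (final); 16 h, 37 C; CellTiter-Glo, 30 min RT, luminescence.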
# [9] = p53 small molecule agonists, cell-based qHTS assay with rat liver microsomes: qHTS cell viability counter screen (AID 1963580); further: nearly all actives have a fitted effect of over 45% in size
# In short: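 Rat liver microsome (0.5 mg/mL final) and NADPH (0.5 mg/mL final) co-incubation with compounds for 16 h at 37 C on HCT-116 p53RE-bla cells; cytotoxicity taken from intracellular ATP luminescence.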
# [10] = p53 small molecule agonists, cell-based qHTS assay: qHTS cell viability counter screen (AID 1963581); further: nearly all actives have a fitted effect of over 45% in size
# In short: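 Counter screen read by CellTiter-Glo luminescence (ATP content, 30 min at room temperature), run in the same wells as the beta-lactamase reporter read. HCT-116 p53RE-bla cells saw compounds for 16 h at 37 C.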
# [11] = p53 small molecule agonists, cell-based qHTS assay (AID 1963582; active means well fitted activation curve with a large enough effect in the signal ratio in the repeat runs, not every such curve was filed as active; the % refers to the signal ratio)
# In short: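 Read-out is beta-lactamase FRET fluorescence after 2 h at room temperature with LiveBLAzer B/G substrate. p53 response element-bla cells were treated 16 h at 37 C with compounds in DMSO, added 5 h after seeding.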
# [12] = target: 5-hydroxytryptamine receptor 2A (Homo sapiens) (UniProt P28223); test: 5-hydroxytryptamine receptor 2A (HTR2A) small molecule agonists, cell-based qHTS assay (AID 1963587); further: nearly all actives have a fitted effect of over 30% in size
# In short: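 Kinetic calcium-flux fluorescence (2 min, 1 sec intervals) after compound addition in agonist mode. HTR2A-CHO cells were cultured 18 h, then dye-loaded 1 h at 37 C.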
# [13] = target: Muscarinic acetylcholine receptor M1 (Homo sapiens) (UniProt P11229); test: Cholinergic receptor muscarinic 1 (CHRM1) small molecule agonists, cell-based qHTS assay (AID 1963589); further: nearly all actives have a fitted effect of over 35% in size
# In short: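 Agonist-mode calcium-flux screen: compounds at 15 concentrations, three independent runs, were pin-transferred onto dye-loaded human CHRM1-CHO cells. Fluorescence was then recorded kinetically every second over minutes.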
# [14] = target: D(2) dopamine receptor (Homo sapiens) (UniProt P14416); test: Dopamine D2 receptor (DRD2) small molecule agonists, cell-based qHTS assay (AID 1963594); further: nearly all actives have a fitted effect of over 35% in size
# In short: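 cAMP accumulation in DRD2-HEK293 cells measured by HTRF after 1 h detection; compounds added 10 min before NKH477 (200nM […]) forskolin-analogue stimulation, 30 min at room temperature, with Ro20-1724 present at 0.1 mM final.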
# [15] = target: D(2) dopamine receptor (Homo sapiens) (UniProt P14416); test: Dopamine D2 receptor (DRD2) small molecule antagonists, cell-based qHTS assay (AID 1963595; active means well fitted inhibition curve with a large enough effect in the signal ratio in the repeat runs, with a control signal flat; the % refers to the signal ratio)
# In short: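 In this cell-based antagonist screen, compounds act for 10 min at room temperature before a 30 min challenge with 12 nM quinpirole and 200 nM NKH477. cAMP is quantified by HTRF competition in DRD2-HEK293 cells containing 0.1 mM Ro20-1724.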
# [16] = target: Muscarinic acetylcholine receptor M1 (Homo sapiens) (UniProt P11229); test: Cholinergic receptor muscarinic 1 (CHRM1) small molecule antagonists, cell-based qHTS assay (AID 1963588); further: nearly all actives have a fitted effect of over 40% in size
# In short: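 Compounds were tested at 15 concentrations in three independent runs. Dye-loaded CHRM1-CHO cells were exposed 5 min at room temperature before stimulation by acetylcholine added at 50nM. Intracellular calcium was read kinetically on FDSS for 3 min.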
# [17] = target: Beta-2 adrenergic receptor (Homo sapiens) (UniProt P07550); test: Adrenergic beta2 receptor (ADRB2) small molecule antagonists, cell-based qHTS assay (AID 1963592); further: series mostly up to about 92 µM; nearly all actives have a fitted effect of over 50% in size
# In short: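 Assay format: CHO-ADRB2 cells, 18-20hr seeding at 37C/5% CO2, then compound plus 1nM isoproterenol agonist mix for 0.5hr RT. Homogeneous time-resolved fluorescence cAMP detection after 1hr, expressed as 665/615 nm ratio.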
# [18] = cAMP Responsive Elements (CRE) small molecule agonists, cell-based qHTS assay (AID 1963590)
# In short: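 Agonist mode: compound added to CRE-bla HEK 293T cells (2,000/well, 18 h after plating) for 3 h at 37 C/5% CO2. Reporter activity detected via FRET beta-lactamase substrate, 2 h room-temperature loading.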
# [19] = cAMP Responsive Elements (CRE) small molecule antagonists, cell-based qHTS assay (AID 1963591; active means well fitted inhibition curve with a large enough effect in the signal ratio in the repeat runs, not every such curve was filed as active; the % refers to the signal ratio)
# In short: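 Antagonist mode: compounds are added alongside the adenylyl cyclase activator NKH477 (0.25 uM final) to CRE-bla HEK293T cells for 3 h. LiveBLAzer FRET substrate, 2 h at room temperature, reports bla expression.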
# [20] = target: Beta-2 adrenergic receptor (Homo sapiens) (UniProt P07550); test: Adrenergic beta2 receptor (ADRB2) small molecule agonists, cell-based qHTS assay (AID 1963593);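 further: CHO cells stably overexpressing human ADRB2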
# In short: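 CHO cells stably over-expressing ADRB2 were plated overnight at 37C, then dosed with compounds plus a stimulation mix containing 100uM IBMX and 25uM Ro-20-1724 for 0.5hr at room temperature. cAMP was measured by HTRF competition, 1hr.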
# KiSS-1 receptor (Homo sapiens), sequence (Q969F8 whole entry, looked up): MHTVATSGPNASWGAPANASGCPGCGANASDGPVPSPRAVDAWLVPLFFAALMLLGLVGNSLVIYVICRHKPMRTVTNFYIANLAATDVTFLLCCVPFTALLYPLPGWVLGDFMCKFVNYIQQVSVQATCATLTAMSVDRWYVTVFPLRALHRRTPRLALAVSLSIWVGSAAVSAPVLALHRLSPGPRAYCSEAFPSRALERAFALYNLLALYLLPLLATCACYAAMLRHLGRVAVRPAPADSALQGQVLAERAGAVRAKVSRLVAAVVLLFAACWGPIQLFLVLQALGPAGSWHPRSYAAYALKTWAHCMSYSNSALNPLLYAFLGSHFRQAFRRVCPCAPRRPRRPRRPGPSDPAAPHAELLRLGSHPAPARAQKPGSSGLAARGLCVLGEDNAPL
# Muscarinic acetylcholine receptor M1 (Homo sapiens), sequence (P11229 whole entry, looked up): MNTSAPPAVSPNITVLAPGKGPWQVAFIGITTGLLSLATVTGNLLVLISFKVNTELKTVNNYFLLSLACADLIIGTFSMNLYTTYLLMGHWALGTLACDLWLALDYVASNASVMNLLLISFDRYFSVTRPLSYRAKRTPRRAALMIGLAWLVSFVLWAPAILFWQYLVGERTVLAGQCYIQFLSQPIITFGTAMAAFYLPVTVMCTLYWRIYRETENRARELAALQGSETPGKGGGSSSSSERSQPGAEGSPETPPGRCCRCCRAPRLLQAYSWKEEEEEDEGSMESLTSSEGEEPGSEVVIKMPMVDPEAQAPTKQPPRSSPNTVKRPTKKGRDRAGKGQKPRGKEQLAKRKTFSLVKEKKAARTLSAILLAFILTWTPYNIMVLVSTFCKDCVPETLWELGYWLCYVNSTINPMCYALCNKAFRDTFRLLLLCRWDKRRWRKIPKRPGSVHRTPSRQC
# D(2) dopamine receptor (Homo sapiens), sequence (P14416 whole entry, looked up): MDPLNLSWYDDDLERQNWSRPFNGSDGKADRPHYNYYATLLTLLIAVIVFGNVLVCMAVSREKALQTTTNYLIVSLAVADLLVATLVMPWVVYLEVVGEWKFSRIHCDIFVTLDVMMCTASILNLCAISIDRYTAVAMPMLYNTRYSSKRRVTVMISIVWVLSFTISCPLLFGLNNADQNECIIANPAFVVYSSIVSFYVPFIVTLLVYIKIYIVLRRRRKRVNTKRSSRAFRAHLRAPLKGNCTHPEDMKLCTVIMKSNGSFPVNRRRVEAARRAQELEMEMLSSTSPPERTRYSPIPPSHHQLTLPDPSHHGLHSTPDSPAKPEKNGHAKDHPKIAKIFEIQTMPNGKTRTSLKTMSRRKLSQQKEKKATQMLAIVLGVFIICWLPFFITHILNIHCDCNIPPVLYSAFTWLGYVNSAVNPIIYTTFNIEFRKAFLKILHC
# 5-hydroxytryptamine receptor 2A (Homo sapiens), sequence (P28223 whole entry, looked up): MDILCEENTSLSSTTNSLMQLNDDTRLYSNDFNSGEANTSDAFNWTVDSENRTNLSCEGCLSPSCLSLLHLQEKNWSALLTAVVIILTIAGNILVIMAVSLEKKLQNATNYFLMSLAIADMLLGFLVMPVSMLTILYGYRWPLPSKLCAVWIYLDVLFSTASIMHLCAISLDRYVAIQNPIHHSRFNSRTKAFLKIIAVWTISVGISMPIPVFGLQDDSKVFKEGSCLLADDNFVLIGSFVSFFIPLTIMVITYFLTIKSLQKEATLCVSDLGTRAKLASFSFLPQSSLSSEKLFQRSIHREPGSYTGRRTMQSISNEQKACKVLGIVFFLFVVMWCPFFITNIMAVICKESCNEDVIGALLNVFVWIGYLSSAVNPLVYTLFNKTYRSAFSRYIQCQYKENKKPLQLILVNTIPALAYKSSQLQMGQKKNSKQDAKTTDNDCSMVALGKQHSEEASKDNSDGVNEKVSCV
# Beta-2 adrenergic receptor (Homo sapiens), sequence (P07550 whole entry, looked up): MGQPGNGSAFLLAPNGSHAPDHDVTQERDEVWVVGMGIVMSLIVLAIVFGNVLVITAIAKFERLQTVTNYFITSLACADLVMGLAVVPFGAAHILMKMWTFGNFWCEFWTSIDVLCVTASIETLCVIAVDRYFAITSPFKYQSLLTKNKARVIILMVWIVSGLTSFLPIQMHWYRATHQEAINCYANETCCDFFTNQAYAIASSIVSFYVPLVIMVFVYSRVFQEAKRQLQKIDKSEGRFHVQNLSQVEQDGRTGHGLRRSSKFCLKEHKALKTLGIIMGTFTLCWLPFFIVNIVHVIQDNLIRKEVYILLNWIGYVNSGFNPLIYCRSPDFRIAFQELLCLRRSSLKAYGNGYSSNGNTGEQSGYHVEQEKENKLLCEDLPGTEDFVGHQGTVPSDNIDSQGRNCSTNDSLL
# Gonadotropin-releasing hormone receptor (Homo sapiens), sequence (P30968 whole entry, looked up): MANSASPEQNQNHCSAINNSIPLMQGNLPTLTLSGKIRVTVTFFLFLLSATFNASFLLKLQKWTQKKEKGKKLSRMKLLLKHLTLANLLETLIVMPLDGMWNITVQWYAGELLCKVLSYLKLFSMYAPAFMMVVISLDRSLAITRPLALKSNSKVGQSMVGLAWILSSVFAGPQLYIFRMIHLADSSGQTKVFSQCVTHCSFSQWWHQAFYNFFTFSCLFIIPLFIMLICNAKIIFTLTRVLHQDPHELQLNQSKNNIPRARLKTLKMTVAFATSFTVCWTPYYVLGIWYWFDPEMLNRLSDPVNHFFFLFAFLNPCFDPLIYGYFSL
compound,measurement,setting,value
COc1ccccc1OCC(O)CN1CCN(CC(=O)Nc2c(C)cccc2C)CC1 (centres undefined),Potency,[1],inactive
same,Potency,[2],inactive
same,Potency,[3],inactive
same,outcome,[4],inactive
same,outcome,[5],inactive
same,Potency,[6],inactive
same,Potency,[7],inactive
same,Potency,[8],inactive
same,Potency,[9],inactive
same,Potency,[10],inactive
same,Potency,[11],inactive
same,Potency,[12],inactive
same,Potency,[13],inactive
same,Potency,[14],inactive
same,Potency,[15],inactive
O=C(O)CCC(=O)c1ccc(-c2ccccc2)cc1,Potency,[1],inactive
same,Potency,[2],inactive
same,Potency,[3],inactive
same,outcome,[4],inactive
same,outcome,[5],inactive
same,Potency,[6],inactive
same,Potency,[7],inactive
same,Potency,[8],inactive
same,Potency,[9],inactive
same,Potency,[10],inactive
same,Potency,[11],inactive
same,Potency,[16],inactive
same,Potency,[13],inactive
same,Potency,[17],inactive
same,Potency,[14],inactive
O=C1[C@H](CC[C@H](O)c2ccc(F)cc2)[C@@H](c2ccc(O)cc2)N1c1ccc(F)cc1,Potency,[1],inactive
same,Potency,[2],inactive
same,Potency,[3],inactive
same,outcome,[4],inactive
same,outcome,[5],inactive
same,Potency,[6],inactive
same,Potency,[7],inactive
same,Potency,[8],inactive
same,Potency,[9],inactive
same,Potency,[10],inactive
same,Potency,[11],inactive
same,Potency,[16],inactive
same,Potency,[13],inactive
same,Potency,[18],inactive
same,Potency,[19],inactive
same,Potency,[17],inactive
same,Potency,[14],inactive
same,Potency,[15],inactive
CC(=O)c1c(C)cc(C(C)(C)C)cc1C,Potency,[1],inactive
same,Potency,[2],inactive
same,Potency,[3],inactive
same,outcome,[4],inactive
same,outcome,[5],inactive
same,Potency,[6],inactive
same,Potency,[7],inactive
same,Potency,[8],inactive
same,Potency,[9],inactive
same,Potency,[10],inactive
same,Potency,[11],inactive
same,Potency,[16],inactive
same,Potency,[13],inactive
same,Potency,[19],inactive
same,Potency,[17],inactive
same,Potency,[20],inactive
same,Potency,[14],inactive
same,Potency,[15],inactive
O=CC(=O)c1ccccc1,Potency,[1],inactive
same,Potency,[2],68.7 µM (active)
same,Potency,[3],inactive
same,outcome,[4],inactive
same,outcome,[5],inactive
same,Potency,[6],inactive
same,Potency,[7],inactive
same,Potency,[8],inactive
same,Potency,[9],inactive
same,Potency,[10],inactive
same,Potency,[11],inactive
same,Potency,[16],inactive
same,Potency,[13],inactive
same,Potency,[18],inactive
same,Potency,[17],inactive
same,Potency,[14],inactive
same,Potency,[15],inactive
CCCCCCOC(=O)CCCCC,Potency,[1],inactive
same,Potency,[2],inactive
same,Potency,[3],inactive
same,outcome,[4],inactive
same,outcome,[5],inactive
same,Potency,[6],inactive
same,Potency,[7],inactive
same,Potency,[8],inactive
same,Potency,[9],inactive
same,Potency,[10],inactive
same,Potency,[11],inactive
same,Potency,[16],inactive
same,Potency,[13],inactive
same,Potency,[18],inactive
same,Potency,[19],inactive
same,Potency,[17],inactive
same,Potency,[15],inactive
CC(C)CCOC(=O)CC(C)C,Potency,[1],inactive
same,Potency,[2],inactive
same,Potency,[3],inactive
same,outcome,[4],inactive
same,outcome,[5],inactive
same,Potency,[6],inactive
same,Potency,[7],inactive
same,Potency,[8],inactive
same,Potency,[9],inactive
same,Potency,[10],inactive
same,Potency,[11],inactive
same,Potency,[12],inactive
same,Potency,[13],inactive
same,Potency,[19],inactive
same,Potency,[17],inactive
same,Potency,[20],inactive
same,Potency,[15],inactive
CCc1nccnc1CC,"activity change, negative = cytotoxicity",[1],5.52% [at 19 µM]
same,"activity, positive = activation",[2],0.453% [at 19 µM]
same,activity change,[3],"-0.658% [at 11.8 µM, active compounds read high]"
same,activation,[4],1.62% [at 15.8 µM]
same,activation,[5],-0.595% [at 11.8 µM]
same,activation,[6],3.14% [at 13.5 µM]
same,activation,[7],1.15% [at 13.6 µM]
same,"activity change, negative = cytotoxicity",[8],-2.07% [at 13.5 µM]
same,"activity change, negative = cytotoxicity",[9],-5.78% [at 13.5 µM]
same,"activity change, negative = cytotoxicity",[10],1.59% [at 13.5 µM]
same,activation,[11],3.48% [at 13.5 µM]
same,activation,[12],3.43% [at 15.9 µM]
same,activation,[18],0.766% [at 19 µM]
same,"activity change, negative = inhibition",[19],-3.19% [at 18.9 µM]
same,"activity change, negative = inhibition",[17],-4.86% [at 19 µM]
same,Potency,[20],inactive
same,activation,[14],-2.33% [at 19 µM]
